The list is not random: actives were taken first. Their share in the collection is about 3%.
PPC-1+TRAIL kill: PPC-1 cancer cell killing with TRAIL present. PPC-1 cells + TRAIL, ATPLite viability luminescence. cell killing (% activity), % at 4 µM or 5 µM. 220,000 compounds, 0.41% hits. AID 1443;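 active means cell killing above 50% in the first pass at 4 µM, then a duplicate retest at 5 µM averaging 50% or more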
TRAIL sens C8: sensitizes caspase-8 expressing cells to TRAIL; NB7+C8 cells + TRAIL, ATPlite viability luminescence; 360,000 compounds, 1% hits; inhibition (viability loss, TRAIL sensitization), % at 10 µM; AID 624354;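 active means compounds causing at least 50% loss of cell viability in the single-dose screen, relative to plate controls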
SENP7 block: inhibitors of human SENP7 protease | 330,000 compounds, 1.5% hits | recombinant SENP7, Z-RLRGG-aminoluciferin luminescence, 40 min | Q9BQF6 | inhibition, % at 5 µM;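 active means inhibition above about 50% at the single test dose, limit read from the data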
SENP8 block-1: inhibitors of human SENP8 protease; Q96LD8; recombinant SENP8, Nedd8 substrate fluorescence; inhibition, % at 20 µM; 360,000 compounds, 0.64% hits; AID 602440; in the data active means inhibition mostly above about 40%, no sharp cut-off; inactive means mostly below about 27%
Target sequence (Q96LD8 whole entry, looked up): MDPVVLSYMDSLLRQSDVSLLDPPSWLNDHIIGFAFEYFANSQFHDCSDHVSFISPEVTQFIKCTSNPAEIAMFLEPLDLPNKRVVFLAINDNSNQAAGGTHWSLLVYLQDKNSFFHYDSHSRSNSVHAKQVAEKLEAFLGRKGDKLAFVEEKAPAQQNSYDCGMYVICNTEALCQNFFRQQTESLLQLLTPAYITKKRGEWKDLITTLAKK
SENP6 block: blocks the human protease SENP6; Recombinant SENP6 catalytic domain, aminoluciferin luminescence; inhibition, % at 10 µM; 330,000 compounds, 1.8% hits; AID 2599;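 active means inhibition above about 50% at the single tested dose, limit read from the data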
SENP8 block-2: blocks the human protease SENP8; inhibition, % at 10 µM; purified SENP8, Z-RLRGG-aminoluciferin cleavage, luminescence; Q96LD8; 330,000 compounds, 1.2% hits; in the data active means inhibition above about 50%
SENP8 confirm: confirmation of human SENP8 protease inhibitors. Recombinant SENP8, Z-RLRGG-aminoluciferin luminescence, 60 min. shares compounds with SENP7 block. AID 488912. 6,200 compounds, 40% hits. inhibition, % at 12.5 µM;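 active means mean inhibition across replicates above about 50%, limit read from the data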
SENP6 conf: confirmation of human SENP6 protease inhibitors | inhibition, % at 12.5 µM | 6,200 compounds, 58% hits | shares compounds with SENP7 block | recombinant SENP6, Z-RLRGG-aminoluciferin luminescence
SENP7 confirm: human SENP7 inhibition, confirmed; shares compounds with SENP7 block; recombinant SENP7, Z-RLRGG-aminoluciferin luminescence, 40 min; inhibition, % at 12.5 µM; 6,200 compounds, 69% hits
Casp3 SENP sel: selectivity test for SENP inhibitors: human caspase-3 inhibition. shares compounds with SENP7 block. inhibition, % at 12.5 µM. purified caspase-3, Z-DEVD-aminoluciferin luminescence, 60 min. 6,200 compounds, 60% hits. AID 488918;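 active means mean inhibition above about 50%, limit read from the data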
Target sequence (P42574 28-227 limits assumed): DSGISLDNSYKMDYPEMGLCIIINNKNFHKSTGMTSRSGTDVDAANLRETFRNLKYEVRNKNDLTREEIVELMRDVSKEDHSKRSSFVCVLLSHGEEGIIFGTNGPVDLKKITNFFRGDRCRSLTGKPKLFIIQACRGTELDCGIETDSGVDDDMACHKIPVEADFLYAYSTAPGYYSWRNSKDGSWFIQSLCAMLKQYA
Luc interf: counter-screen for SENP inhibitors: luminescence interference | shares compounds with SENP7 block | Pre-incubated SENP8/Z-RLRGG-aminoluciferin, luciferase luminescence interference | inhibition, % at 12.5 µM | 6,200 compounds, 39% hits;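 active means mean inhibition above about 50% when retested at one dose, limit read from the data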
Large screens that a line does not name were inactive (follow-up assays come after a bar, where shown).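 How the source made its calls, unless noted: active means mean inhibition above about 50% in the one-dose retest (limit read from the data); inactive means the rest.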

Cc1ccc(-c2nc3ccccc3c(=O)o2)cc1	SENP6 block 54.5 (no result: PPC-1+TRAIL kill) | SENP8 confirm inactive | SENP6 conf inactive | SENP7 confirm inactive | Casp3 SENP sel inactive | Luc interf inactive
O=C(N/N=C\c1c(O)ccc2ccccc12)c1ccc(O)cc1	none (no result: PPC-1+TRAIL kill)
COc1cccc(OCc2cc(C(=O)N3CCN(c4ccccc4OC)CC3)no2)c1	none (no result: PPC-1+TRAIL kill)
Cc1ccc(Oc2ccc(NC(=O)c3ccco3)cc2)cc1	none
COc1ccc(C2=C(N)c3ccccc3C2=O)cc1	SENP6 block 54 | SENP8 confirm 52 | SENP6 conf inactive | SENP7 confirm 83 | Casp3 SENP sel 73 | Luc interf inactive
Cc1ccc2c(=O)cc(C(=O)NC3CCS(=O)(=O)C3)oc2c1C (stereo unspecified)	none (no result: PPC-1+TRAIL kill)
COc1cccc(C(=O)Nc2cccc(OCC(=O)O)c2)c1	SENP7 block 58 | SENP8 confirm 53 | SENP6 conf inactive | SENP7 confirm 81 | Casp3 SENP sel 84 | Luc interf 56
Cc1cccc(/C=N/NC(=O)c2ccc3c(c2)OCCO3)c1O	TRAIL sens C8 76, SENP7 block 97, SENP6 block 94, SENP8 block-2 94 (no result: PPC-1+TRAIL kill) | SENP8 confirm 96 | SENP6 conf 98 | SENP7 confirm 103 | Casp3 SENP sel 94 | Luc interf 66
OC(COC(c1ccccc1)c1ccccc1)CN1CCN(c2cccc(Cl)c2)CC1 (stereo unspecified)	SENP6 block 101 (no result: PPC-1+TRAIL kill) | SENP8 confirm inactive | SENP6 conf inactive | SENP7 confirm inactive | Casp3 SENP sel inactive | Luc interf inactive
Cc1ccc([N+](=O)[O-])cc1S(=O)(=O)Nc1cccc(-c2ccc(N3CCCC3)nn2)c1	SENP6 block 89.6, SENP8 block-2 82.6 (no result: PPC-1+TRAIL kill) | SENP8 confirm 61.6 | SENP6 conf 75.6 | SENP7 confirm 87.4 | Casp3 SENP sel 69.9 | Luc interf inactive
CCN1CCN(c2nc3c(c(=O)[nH]c(=O)n3C)n2Cc2ccccc2)CC1	none (no result: PPC-1+TRAIL kill)
O=C(N/N=C/c1cc([N+](=O)[O-])ccc1O)c1ccc2c(c1)OCCO2	TRAIL sens C8 52, SENP7 block 89, SENP6 block 93, SENP8 block-2 85 | SENP8 confirm inactive | SENP6 conf inactive | SENP7 confirm inactive | Casp3 SENP sel inactive | Luc interf inactive
CCN(Cc1nc(-c2ccccc2)no1)C(=O)c1ccco1	none (no result: PPC-1+TRAIL kill)
O=C(c1ccc(CSc2nc3ccncc3[nH]2)cc1)N1CCN(c2cccc(Cl)c2)CC1	none
O=C(COc1ccccc1)OCC(=O)c1ccc(S(=O)(=O)N2CCCCC2)cc1	none (no result: PPC-1+TRAIL kill)
O=C(CCN1C(=O)/C(=C\c2ccccc2F)SC1=S)Nc1ccc(C(=O)O)c(O)c1	SENP6 block 66, SENP8 block-2 64 (no result: PPC-1+TRAIL kill) | SENP8 confirm 78 | SENP6 conf 73 | SENP7 confirm 67 | Casp3 SENP sel inactive | Luc interf 52
CCCOc1ccc(C(F)(F)F)cc1NC(=O)CCc1c(C)noc1C	none (no result: PPC-1+TRAIL kill)
CN(C)c1ccc(C2/C(=C(/O)c3ccc(Br)cc3)C(=O)C(=O)N2C)cc1 (stereo unspecified)	none (no result: PPC-1+TRAIL kill)
CCc1cc(-c2ccc3c(c2)COc2c4ccccc4nn2-3)on1	SENP6 block 81, SENP8 block-2 89 (no result: PPC-1+TRAIL kill) | SENP8 confirm inactive | SENP6 conf 89 | SENP7 confirm 94 | Casp3 SENP sel 70 | Luc interf inactive
COc1ccccc1NC(=O)COC(=O)c1ccc([N+](=O)[O-])s1	SENP7 block 51, SENP6 block 91, SENP8 block-2 72 | SENP8 confirm 75 | SENP6 conf 85 | SENP7 confirm inactive | Casp3 SENP sel inactive | Luc interf inactive
CSc1nc(/C=C2\C=Nc3ccccc32)c(O)n1C	SENP7 block 52.3, SENP6 block 72.5, SENP8 block-2 53.5 | SENP8 confirm 75.6 | SENP6 conf 73.8 | SENP7 confirm 89.4 | Casp3 SENP sel 70.7 | Luc interf 65.4
Cc1c(NC(=O)c2cc3c(s2)CCCC3)c(=O)n(-c2ccccc2)n1C	SENP8 block-2 61.2 | SENP8 confirm inactive | SENP6 conf inactive | SENP7 confirm inactive | Casp3 SENP sel inactive | Luc interf inactive
O=C(CN1C(=O)C(=O)N(C2CCCC2)C1=O)Nc1ccc(F)cc1F	none (no result: PPC-1+TRAIL kill)
O=C(/C=C/Nc1ccc(F)cc1)c1ccc(Oc2ncccn2)cc1	none
COc1ccccc1C(=O)O/N=C(\N)c1ccccn1	SENP6 block 52.5 | SENP8 confirm inactive | SENP6 conf inactive | SENP7 confirm 57.9 | Casp3 SENP sel 74.5 | Luc interf 54.4
C=CCN(C(=O)c1csnn1)C(C(=O)NC1CCCC1)c1ccc(OC)cc1 (stereo unspecified)	none (no result: PPC-1+TRAIL kill)
Cc1cccc(NC(=O)c2n[nH]c([N+](=O)[O-])c2Br)c1C	SENP7 block 85.2, SENP6 block 96.7, SENP8 block-2 93.8 | SENP8 confirm 94.2 | SENP6 conf 96.8 | SENP7 confirm 101.7 | Casp3 SENP sel 96.1 | Luc interf 94.6
CCC(C)c1ccc(OCc2ccc(C(=O)O)o2)cc1 (stereo unspecified)	SENP7 block 80, SENP6 block 95, SENP8 block-2 94 (no result: PPC-1+TRAIL kill) | SENP8 confirm inactive | SENP6 conf 98 | SENP7 confirm 102 | Casp3 SENP sel inactive | Luc interf 98
CCN1/C(=C/c2ccc3ccccc3[n+]2CCCS(=O)(=O)[O-])C=Cc2cc(C)ccc21	none (no result: PPC-1+TRAIL kill, SENP7 block, SENP6 block, SENP8 block-2)
CCCc1cc(=O)oc2c3c(cc(OCC(=O)N[C@@H](C)C(=O)O)c12)OC(C)(C)CC3	none (no result: PPC-1+TRAIL kill)
COC(=O)c1ccccc1N/C=C/C(=O)c1ccc(Br)cc1	SENP7 block 53, SENP6 block 66 | SENP8 confirm inactive | SENP6 conf inactive | SENP7 confirm inactive | Casp3 SENP sel inactive | Luc interf inactive
O=C(O)c1ccc(/C=C/C(=O)c2ccc3c(c2)OCCCO3)cc1	SENP6 block 59.7 (no result: PPC-1+TRAIL kill) | SENP8 confirm 70.4 | SENP6 conf 57.0 | SENP7 confirm 74.2 | Casp3 SENP sel inactive | Luc interf 77.7
Cc1cccc(/C=N\NC(=O)c2ccc(Cl)cc2)c1O	TRAIL sens C8 55, SENP7 block 73 | SENP8 confirm inactive | SENP6 conf inactive | SENP7 confirm inactive | Casp3 SENP sel 60 | Luc interf inactive
C[C@H](NC(=O)c1nc[nH]c1C(=O)N[C@@H](CCCCNC(=O)OC(C)(C)C)C(=O)OC(C)(C)C)C(=O)OCc1ccccc1	none (no result: PPC-1+TRAIL kill)
O=C(O)c1ccc(N/N=C/c2ccc(F)c(F)c2)cc1	SENP7 block 97, SENP6 block 98, SENP8 block-2 97 | SENP8 confirm 99 | SENP6 conf 100 | SENP7 confirm 102 | Casp3 SENP sel 97 | Luc interf 98

Bioassay records from PubChem BioAssay.
